This is an account of results in PubChem BioAssay (NCI).

“And” between values parts separate entries of the source, which are not always exact repeats. Equal values may be shown once. This is part of a sample that, as a whole, favours compounds with a hit. Of some 83,000 tested, about 20% had one in any assay.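 Each cell line was grown in a 96-well plate and treated with one concentration of compound for 48 hours. Values below 10 were considered active.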 The source made the active and inactive calls.

For this assay, the system named is HL-60(TB) leukemia. As to the kind of experiment: NCI-60 one-dose screen, 48 h (100 = growth as untreated, 0 = no growth, -100 = all killed). Particulars: 10 µM unless noted.
Turning to `CC(C)C(=O)Nc1ccc([N+](=O)[O-])c(C(F)(F)F)c1`, the growth was 91.1% (inactive) and 98.3% (inactive). The same measure for `CC1(C)CC[C@]2(C(=O)NCCNCCN)CC[C@]3(C)C(=CC[C@@H]4[C@@]5(C)CCC(=O)C(C)(C)[C@@H]5CC[C@]43C)[C@@H]2C1`: -52.9% (active); for `COc1ccc(C2=CC(c3ccc(Oc4ccnc5cc(Cl)ccc45)c(OC)c3)c3c(nc(OC)[nH]c3=O)N2)cc1` (centres undefined): 85.7% (inactive). With `CN1C(=O)N(C)C2Nn3c(s/c(=C\c4ccc(Cl)cc4Cl)c3=O)=NC21` (centres undefined) the figure was 41.5% (inactive); with `COc1cc(-c2nn(-c3cccc(NC(=O)c4ccccc4)c3)cc2-c2ccncc2)ccc1Cl`, -18.8% (active); with `CCCCN(CCCC)CCCO`, 95.5% (inactive). Regarding `NNC(=O)/C(=C\c1ccc([N+](=O)[O-])cc1)CC(=O)c1ccc(Cl)c(Cl)c1`, the growth is 98.9% (inactive). The same measure for `CN(C)CCNC(=O)c1cccc(-c2cnc3ccc(-c4ccc5c(c4)OCO5)nn23)c1`: 64.1% (inactive). The same measure for `COc1ccc(\C=N/N=C(N)/C(N)=N\N=C/c2ccc(OC)cc2)cc1`: 91.5% (inactive); for `COc1ccc(-c2cnc(-c3ccc(F)cc3)[nH]2)cc1`: 74.9% (inactive).

Turning to `CCOC(=O)C1=C(C)NC(C)=C(C(=O)OCC)C1`, the growth was 110% (inactive) and 102% (inactive). As to `CCCNc1ccc(C2=NCCCN2)cc1`, the growth was 95.5% (inactive). With `COc1ccc2nc3ccccc3c(NCCNCCO)c2c1` the figure was 6.15% (active); with `COc1cc(CNC(=O)CCCC/C=C/C(C)C)ccc1OCc1nnc(Nc2ccccc2F)o1`, 89.7% (inactive). The same measure for `COc1ccc(Nc2cc(C)nc(NCc3ccccc3)n2)cc1`: 11.3% (inactive); for `CCN1C(=S)N(c2ccccc2)C2NC(=S)N(/N=C/C=C/c3ccccc3OC)C21` (centres undefined): -52.9% (active); for `CC(Oc1ccc(C(=O)NS(=O)(=O)C(C)(C)C)cc1C(F)(F)F)c1ccc(Oc2ccccc2)cn1` (centres undefined): 72.2% (inactive). The same measure for `N#CC1c2ccccc2C=CN1C(=O)c1ccccc1` (centres undefined): 93.2% (inactive) and 71.1% (inactive).

On to `NC(N)=NC1CCCCC1`, for which the growth is 94.4% (inactive). The same measure for `O=Nc1c(O)ccc2ccccc12`: -26.3% (active) and 74% (inactive); for `Cc1cc(N(CCCNc2ccnc3cc(Cl)ccc23)Cc2ccco2)nc(N2CCOCC2)n1`: 45.5% (inactive); for `COc1cc2cc(COc3nccc(-c4ccc(Cl)cc4)n3)c(=O)[nH]c2cc1OC`: 70.2% (inactive). The same measure for `O=C(O)Cc1ccccn1`: 106% (inactive). The same measure for `c1ccc(-c2cn3ccnc3c(-c3ccc4ncn(C5CCCCC5)c4c3)n2)cc1`: 32.9% (inactive); for `CCN(CC)CCC(CNc1c2ccc(Cl)cc2nc2ccc(OC)cc12)c1ccccc1` (centres undefined): 28.7% (inactive). Take `O=C(/C=C/c1ccco1)Nc1ncc(Cc2cccc(C(F)(F)F)c2)s1`: the growth was -53.6% (active).

For `COc1ccccc1Nc1nnc(-c2ccc(Cl)cc2)o1`, the growth is -9.62% (active). With `O=C(c1ccccc1)c1ccc(-c2ccc(O)cc2)cc1` the figure was 75.1% (inactive); with `CC(C)(O)C1CCCN1C(=O)c1ccccc1I` (centres undefined), 89.3% (inactive); with `O=c1c2c([nH]c3ccccc13)CCCC2`, 97.6% (inactive) and 5.42% (active). Regarding `O=C(Nc1ccc(C2=NCCCN2)cc1)Nc1ccc(C2=NCCCN2)cc1`, the growth is 87.4% (inactive). In the case of `Cc1oc2c(C(=O)N/N=C\c3ccc(O)cc3O)c[nH]c2c1C`, the growth was -9.06% (active). Regarding `O=C(/C=C/c1ccccc1)c1cccc(O)c1`, the growth was 72.1% (inactive). As for `N=C(N)c1ccc(-c2ccc(-c3cncc4ccccc34)s2)cc1F`, the growth was -45.5% (active).

As for `Nc1nc(N)c2cc(Sc3ccc(Cl)cc3)ccc2n1`, the growth was 27.5% (inactive). As to `COc1cccc(-c2cc(-c3cccs3)c(C#N)c(=O)[nH]2)c1`, the growth was 102% (inactive). The same measure for `Cc1ccc(C2C3CC4CCCCC4N3[C@@]3(C(=O)Nc4cc(Cl)ccc43)C2C(=O)c2nc3ccccc3[nH]2)cc1` (some centres undefined): 1.4% (active); for `O=C1c2ccccc2C(c2ccccc2)C1c1ccccc1` (centres undefined): 76.4% (inactive); for `CCCCCCCSc1ncnc2[nH]ncc12`: 87.4% (inactive).
